Compounds with a hit are over-represented: about 21% of the library has one in this group of screens.
Pf growth 48h – P. falciparum growth inhibition at 48 hours (one generation); hit rate 5.9% among 310,000; P. falciparum luciferase growth in erythrocytes, 48 h; Potency, µM (series often up to 28.7 µM), hits mostly inhibitors; AID 504832
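Cell-based growth assay: transgenic P. falciparum expressing firefly luciferase, cultured in red cells within RPMI 1640 containing 0.5% w/v Albumax, 24 mM bicarbonate and gentamycin. A drop in luciferase activity indicates inhibition.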
Shiga toxin inh – inhibitors of Shiga toxin in Vero cells; AID 2315; Vero cells, Shiga toxin protein synthesis inhibition reporter; hit rate 9.2% among 290,000; inhibition, % at 38.7 µM; in the data active = inhibition mostly above about 28%, no sharp cut-off; inactive = mostly below about 43%
NS1 function inh – influenza NS1 inhibition | Potency, µM (titrated, usually from 46.1 µM) | hit rate 0.4% among 270,000 | AID 2326; calls by dose curve; also: actives are rising curves; nearly all actives have a fitted effect of over 50% in size
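Compounds were scored for reversing the slow growth caused by influenza A NS1 in S. cerevisiae, measured by optical density at 600 nm. Assay medium contained 2% galactose at pH 6.0; NS1-free yeast of the same strain were the positive control.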
Pf growth 96h – P. falciparum growth inhibition at 96 hours. P. falciparum luciferase reporter growth, 96 h. Potency, µM (highest dose often 28.7 µM), hits mostly inhibitors. hit rate 6.9% among 320,000
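Compounds incubated with erythrocytes infected by luciferase-expressing P. falciparum (2% hematocrit, 0.05% parasitemia final) for 96 hours, 37 C in 5% CO2. Growth inhibition scored as decreased luciferase luminescence.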
Cycloheximide cs – counter-screen for Shiga toxin inhibitors: cycloheximide protein synthesis inhibition; hit rate 12% among 300,000; cell reporter, cycloheximide protein synthesis inhibition counterscreen; max response, %; AID 2314; in the data active = max response mostly above about 13%, no sharp cut-off; inactive = mostly below about 14%; also: read at 38.3 µM for the half of the compounds with a filed dose
Large screens that a line does not name were inactive. Unless noted, calls follow the shape of the dose curve; as a rule, active = well fitted inhibition curve with a large enough effect; inconclusive = small, poorly fitted or top-dose-only effect, or another doubt; inactive = no such curve, though single readings can be large or run the other way.

CCOC(=O)N1CCN(C(=O)c2cc(-c3ccc(OCC)cc3)nc3ccccc23)CC1	Shiga toxin inh 66, Pf growth 96h 3.7µM, Cycloheximide cs 37
CC1=CC(C)(C)Nc2ccc(OC(=O)c3cccnc3)cc21	Pf growth 48h 5.22µM, Shiga toxin inh 93.5, Cycloheximide cs 27.0 (no result: Pf growth 96h)
CN(Cc1ccco1)C(=O)c1cc2c(s1)-c1ccc(Cl)cc1S(=O)(=O)C2	none
CCN1c2ccccc2NC2N=C(OC)C(c3ccccc3)C21 (stereo unspecified)	Pf growth 48h inconclusive, Cycloheximide cs 18.1 (no result: Pf growth 96h)
CCN1C(=O)[C@H]2[C@@H](c3ccc(-c4cccc(Cl)c4)c(OC)c3)N[C@@](C)(C(=O)OC)[C@H]2C1=O	Pf growth 48h 2.1µM, Pf growth 96h 1.2µM (no result: Shiga toxin inh, NS1 function inh, Cycloheximide cs)
CC(=O)Nc1cccc(NC(=O)C2CC(=O)N(C3CCCCC3)C2)c1 (stereo unspecified)	none
CCc1cc2c(=O)c(-c3cscn3)coc2cc1OC	Shiga toxin inh 101
CCCN1C(=O)c2ccccc2NC1c1cc(OC)c(OC)c(OC)c1 (stereo unspecified)	Pf growth 48h inconclusive
O=C(NNC(=S)Nc1cccc(C(F)(F)F)c1)c1cccc(Cl)c1	none
CCN(CC)C(=O)Oc1ccc2c(=O)c(-c3ccc(OC)cc3)coc2c1	Shiga toxin inh 83, Cycloheximide cs 45
CC(CCc1ccccc1)NC(=O)COC(=O)c1cccc2ccccc12 (stereo unspecified)	none
C[n+]1ccccc1N1CCN(c2ccccc2Cl)CC1	Pf growth 48h 4.7µM, Pf growth 96h inconclusive
CC1=CC(C)(C)Nc2ccc(OC(=O)C(C)N3C(=O)c4ccccc4C3=O)cc21 (stereo unspecified)	Pf growth 48h 13.1µM, Pf growth 96h inconclusive
c1ccc(-c2noc(CN3CCN(c4ccccc4)CC3)n2)cc1	Pf growth 96h 7.38µM (no result: Pf growth 48h)
Cc1ccc(C)c(NC(=S)NNC(=O)c2csc3c2CCCC3)c1	none (no result: Pf growth 96h)
Cc1ccccc1NC(=O)c1c(C)nn(-c2ccccc2)c1Cl	Shiga toxin inh 69, Cycloheximide cs 38
O=C(Nc1sc2c(c1C(=O)O)CCC2)c1cccc(Cl)c1	Shiga toxin inh 70, Cycloheximide cs 44
CCCn1c(=O)n(C)c(=O)c2c(SCC(=O)NCC(c3ccccc3)N(C)C)nc(CC(C)C)nc21 (stereo unspecified)	Pf growth 48h inconclusive, Pf growth 96h inconclusive
O=C(Nc1cc(Br)ccc1O)C1CC(c2c(F)cccc2Cl)=NO1 (stereo unspecified)	Pf growth 96h inconclusive
CCN(CC(=O)Nc1ccc2c(c1)OCCO2)C(=O)/C=C/c1cccc(OC)c1OC	none (no result: Shiga toxin inh, NS1 function inh, Cycloheximide cs)
Cc1sc2ncnc(SCC(=O)NC3CCCC3)c2c1C	Pf growth 96h inconclusive
CN1CCN(c2ccc(NC(=O)c3cc(S(N)(=O)=O)ccc3N3CCOCC3)cc2)CC1	none (no result: Shiga toxin inh, NS1 function inh, Cycloheximide cs)
Cc1nc2cc(NC(=O)N3c4ccccc4CC3C)ccc2n1C (stereo unspecified)	Shiga toxin inh 33, Cycloheximide cs 19 (no result: Pf growth 96h)
O=C(COc1ccc(Cl)cc1)NCc1n[nH]c(=O)c2ccccc12	none (no result: Shiga toxin inh, NS1 function inh, Cycloheximide cs)
C=CCOc1ccc(C2C(C#N)=C(N)N(Nc3ccccc3)C3=C2C(=O)CCC3)cc1OC (stereo unspecified)	Pf growth 48h 8.3µM, Pf growth 96h 4.7µM
COc1ccc(Cl)cc1NC(=O)c1cc(-c2cc(C)ccc2O)n[nH]1	Pf growth 48h 1.85µM, Pf growth 96h 2.33µM
Cc1cc(C)c2nc(N3C(=O)C(O)=C(C(=O)c4ccco4)C3c3ccc(O)cc3)sc2c1 (stereo unspecified)	Pf growth 48h inconclusive (no result: Shiga toxin inh, NS1 function inh, Cycloheximide cs)
O=C(Oc1ccc(F)cc1)c1cccnc1	Pf growth 96h inconclusive
CCCS(=O)(=O)c1nc(S(=O)(=O)c2ccc(C)cc2)c(N2CCC(C)CC2)s1	Pf growth 48h inconclusive, Pf growth 96h 15µM
O=C(/C=C\c1ccccc1)Nc1ccc(NC(=O)c2ccco2)cc1	Pf growth 48h inconclusive (no result: NS1 function inh)
CCOC(=O)c1c(-c2ccccc2)csc1NC(=O)CSc1nc(N)cc(N)n1	NS1 function inh inconclusive, Pf growth 96h 3.3µM
O=C(NCc1nnc(SCC(=O)N2CCN(c3ccccc3)CC2)o1)c1ccc(F)cc1	none
CC(=O)c1sc(NC(=O)c2cccs2)nc1C	none
CC1CCN(Cc2nnc(-c3cccc(Br)c3)o2)CC1	Shiga toxin inh 31.8, Cycloheximide cs 34.1
COC(=O)c1c(NC(=O)CN2CCCc3ccccc32)sc(C)c1C	Pf growth 48h inconclusive, Pf growth 96h inconclusive
COc1ccccc1NC(=O)CSc1ccc2nnc(CCNC(=O)c3ccccc3)n2n1	Pf growth 48h inconclusive, Pf growth 96h inconclusive
CCN(CC)C(=O)c1[nH]cnc1C(=O)N[C@@H](CC(C)C)C(=O)OCc1ccccc1	Pf growth 48h inconclusive, Pf growth 96h inconclusive
CCOC(=O)c1nc(C)sc1-c1ccnn1S(=O)(=O)c1ccc(Cl)cc1Cl	Cycloheximide cs 28.9
Cc1cccc(-n2cc3c(=O)n(C)c(=O)n(C)c3c2)c1	none
COc1ccc(C(=O)Cn2cnc3ccccc3c2=O)cc1	Shiga toxin inh 89, Cycloheximide cs 41

Assay outcomes: PubChem BioAssay, National Center for Advancing Translational Sciences (NCATS)
